We go through 35 targets from the supplement of paper PMC10849652.

Of roughly 8,800 targets only a part is listed; those with a hit were picked by preference. About 0.5% of all pairs of compound and target were hits. A number with no mark means an inactive call.

Chain of UniProt P40616 (P40616 whole entry, looked up): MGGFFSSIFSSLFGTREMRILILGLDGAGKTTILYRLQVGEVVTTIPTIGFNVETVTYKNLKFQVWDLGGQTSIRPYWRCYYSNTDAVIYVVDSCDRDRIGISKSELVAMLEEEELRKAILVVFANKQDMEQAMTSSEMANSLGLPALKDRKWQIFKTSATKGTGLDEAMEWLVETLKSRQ
Chain of UniProt P54886 (P54886 whole entry, looked up): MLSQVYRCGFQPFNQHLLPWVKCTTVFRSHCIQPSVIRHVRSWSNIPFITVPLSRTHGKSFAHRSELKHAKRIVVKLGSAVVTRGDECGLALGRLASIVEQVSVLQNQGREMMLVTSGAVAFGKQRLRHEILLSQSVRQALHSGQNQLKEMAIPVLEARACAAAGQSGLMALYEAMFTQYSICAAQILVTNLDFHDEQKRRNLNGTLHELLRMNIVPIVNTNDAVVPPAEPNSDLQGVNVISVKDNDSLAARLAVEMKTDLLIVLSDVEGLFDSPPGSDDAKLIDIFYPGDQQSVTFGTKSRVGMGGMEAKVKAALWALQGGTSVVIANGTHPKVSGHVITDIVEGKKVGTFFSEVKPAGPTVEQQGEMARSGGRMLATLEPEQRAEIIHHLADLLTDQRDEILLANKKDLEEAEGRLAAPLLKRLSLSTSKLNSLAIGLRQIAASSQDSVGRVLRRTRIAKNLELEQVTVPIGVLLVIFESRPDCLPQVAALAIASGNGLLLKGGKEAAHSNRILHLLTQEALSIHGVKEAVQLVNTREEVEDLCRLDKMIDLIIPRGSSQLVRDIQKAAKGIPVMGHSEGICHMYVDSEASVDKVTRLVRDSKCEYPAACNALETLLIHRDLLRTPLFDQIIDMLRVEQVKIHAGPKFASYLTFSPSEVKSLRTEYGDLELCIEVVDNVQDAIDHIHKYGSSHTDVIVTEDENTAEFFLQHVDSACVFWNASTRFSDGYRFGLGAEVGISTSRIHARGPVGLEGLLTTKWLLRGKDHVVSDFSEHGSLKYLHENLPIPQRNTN
Chain of UniProt P09110 (P09110 whole entry, looked up): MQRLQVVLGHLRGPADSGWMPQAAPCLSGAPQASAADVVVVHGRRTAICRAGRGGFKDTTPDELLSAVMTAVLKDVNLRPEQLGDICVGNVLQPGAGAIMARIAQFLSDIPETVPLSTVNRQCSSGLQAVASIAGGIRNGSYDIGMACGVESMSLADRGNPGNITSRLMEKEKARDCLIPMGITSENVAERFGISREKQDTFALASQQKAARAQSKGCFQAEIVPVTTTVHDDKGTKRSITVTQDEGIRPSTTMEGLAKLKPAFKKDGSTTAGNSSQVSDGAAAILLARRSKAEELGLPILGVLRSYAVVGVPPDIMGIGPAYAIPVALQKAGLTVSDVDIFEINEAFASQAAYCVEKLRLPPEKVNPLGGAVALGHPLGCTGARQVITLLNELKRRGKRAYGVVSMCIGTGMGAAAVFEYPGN
Chain of UniProt Q9NXU5 (Q9NXU5 whole entry, looked up): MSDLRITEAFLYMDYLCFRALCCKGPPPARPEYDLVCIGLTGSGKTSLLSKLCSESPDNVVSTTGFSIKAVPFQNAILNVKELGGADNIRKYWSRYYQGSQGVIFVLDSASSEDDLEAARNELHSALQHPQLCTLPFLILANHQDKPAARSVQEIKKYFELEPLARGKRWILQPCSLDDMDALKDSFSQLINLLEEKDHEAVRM
Chain of UniProt P31749 (P31749 whole entry, looked up): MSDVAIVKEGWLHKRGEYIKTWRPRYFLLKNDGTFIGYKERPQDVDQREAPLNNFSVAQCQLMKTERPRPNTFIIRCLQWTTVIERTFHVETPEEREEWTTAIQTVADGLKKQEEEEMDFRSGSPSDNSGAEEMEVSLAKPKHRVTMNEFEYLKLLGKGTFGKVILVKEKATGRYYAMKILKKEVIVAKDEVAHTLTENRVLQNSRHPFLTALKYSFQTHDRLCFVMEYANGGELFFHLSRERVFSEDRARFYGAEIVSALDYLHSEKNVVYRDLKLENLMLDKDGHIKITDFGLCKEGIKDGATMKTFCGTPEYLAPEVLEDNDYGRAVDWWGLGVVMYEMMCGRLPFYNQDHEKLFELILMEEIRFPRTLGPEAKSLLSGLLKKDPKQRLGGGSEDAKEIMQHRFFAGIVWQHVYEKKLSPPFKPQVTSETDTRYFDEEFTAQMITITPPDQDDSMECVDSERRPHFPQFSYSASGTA
Chain of UniProt O00116 (O00116 whole entry, looked up): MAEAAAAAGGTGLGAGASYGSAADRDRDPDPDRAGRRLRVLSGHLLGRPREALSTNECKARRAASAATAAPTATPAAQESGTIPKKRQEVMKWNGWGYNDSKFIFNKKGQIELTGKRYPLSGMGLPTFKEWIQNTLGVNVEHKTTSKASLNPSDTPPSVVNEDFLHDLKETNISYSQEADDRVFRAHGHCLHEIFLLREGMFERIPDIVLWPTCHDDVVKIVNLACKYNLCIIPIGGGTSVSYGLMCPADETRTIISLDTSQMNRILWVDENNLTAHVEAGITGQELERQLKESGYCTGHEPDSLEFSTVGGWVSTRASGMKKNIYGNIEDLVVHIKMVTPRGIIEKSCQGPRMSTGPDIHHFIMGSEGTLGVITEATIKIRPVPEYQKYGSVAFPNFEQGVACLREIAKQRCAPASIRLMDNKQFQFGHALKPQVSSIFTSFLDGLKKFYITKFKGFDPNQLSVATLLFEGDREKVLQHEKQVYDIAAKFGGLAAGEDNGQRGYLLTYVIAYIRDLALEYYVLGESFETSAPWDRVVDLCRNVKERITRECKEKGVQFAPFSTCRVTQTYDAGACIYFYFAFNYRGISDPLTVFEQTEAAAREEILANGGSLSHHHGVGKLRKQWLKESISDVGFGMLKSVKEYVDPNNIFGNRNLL
Chain of UniProt P11310 (P11310 whole entry, looked up): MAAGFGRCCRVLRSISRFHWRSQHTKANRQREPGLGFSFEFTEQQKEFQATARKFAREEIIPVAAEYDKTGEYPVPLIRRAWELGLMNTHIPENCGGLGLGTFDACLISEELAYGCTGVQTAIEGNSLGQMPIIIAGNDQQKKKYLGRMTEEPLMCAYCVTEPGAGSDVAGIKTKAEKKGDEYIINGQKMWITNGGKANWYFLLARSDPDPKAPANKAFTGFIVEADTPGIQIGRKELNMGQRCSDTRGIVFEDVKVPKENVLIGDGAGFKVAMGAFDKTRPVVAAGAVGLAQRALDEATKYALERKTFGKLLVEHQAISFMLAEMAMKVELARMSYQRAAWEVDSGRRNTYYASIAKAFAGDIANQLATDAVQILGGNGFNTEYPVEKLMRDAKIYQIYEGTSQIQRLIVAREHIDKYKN
Chain of UniProt Q9UHB7 (Q9UHB7 whole entry, looked up): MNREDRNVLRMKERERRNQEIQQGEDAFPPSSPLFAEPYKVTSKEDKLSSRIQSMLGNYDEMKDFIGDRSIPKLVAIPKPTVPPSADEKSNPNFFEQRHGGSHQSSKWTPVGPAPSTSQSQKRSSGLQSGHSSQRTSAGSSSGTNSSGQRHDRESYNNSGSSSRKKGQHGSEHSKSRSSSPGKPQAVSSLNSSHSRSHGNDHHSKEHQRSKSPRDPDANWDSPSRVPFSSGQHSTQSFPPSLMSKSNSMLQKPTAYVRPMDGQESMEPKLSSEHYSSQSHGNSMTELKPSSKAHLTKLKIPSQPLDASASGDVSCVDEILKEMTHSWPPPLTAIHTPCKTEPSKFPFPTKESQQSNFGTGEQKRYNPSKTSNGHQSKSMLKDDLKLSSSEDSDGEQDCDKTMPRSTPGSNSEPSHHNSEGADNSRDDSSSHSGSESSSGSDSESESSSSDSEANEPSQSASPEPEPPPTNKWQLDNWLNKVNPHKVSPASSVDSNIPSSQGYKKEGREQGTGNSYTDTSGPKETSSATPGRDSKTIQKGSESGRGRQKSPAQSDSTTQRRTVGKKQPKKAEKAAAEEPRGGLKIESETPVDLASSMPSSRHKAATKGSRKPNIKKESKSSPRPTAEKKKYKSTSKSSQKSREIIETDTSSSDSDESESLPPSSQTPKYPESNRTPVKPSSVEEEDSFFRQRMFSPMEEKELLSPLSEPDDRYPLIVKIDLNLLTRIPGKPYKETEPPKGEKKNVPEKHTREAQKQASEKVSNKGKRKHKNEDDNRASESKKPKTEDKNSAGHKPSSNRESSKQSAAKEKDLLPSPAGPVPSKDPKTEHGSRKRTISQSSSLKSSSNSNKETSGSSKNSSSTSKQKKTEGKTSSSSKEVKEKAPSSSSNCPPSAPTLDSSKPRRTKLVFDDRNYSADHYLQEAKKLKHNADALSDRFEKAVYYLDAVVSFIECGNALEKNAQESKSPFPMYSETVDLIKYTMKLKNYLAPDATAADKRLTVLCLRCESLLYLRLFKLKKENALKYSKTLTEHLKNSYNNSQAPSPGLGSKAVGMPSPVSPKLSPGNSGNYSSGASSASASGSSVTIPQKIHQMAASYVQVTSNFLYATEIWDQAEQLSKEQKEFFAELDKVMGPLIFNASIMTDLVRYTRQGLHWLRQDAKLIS
Chain of UniProt O43823 (O43823 whole entry, looked up): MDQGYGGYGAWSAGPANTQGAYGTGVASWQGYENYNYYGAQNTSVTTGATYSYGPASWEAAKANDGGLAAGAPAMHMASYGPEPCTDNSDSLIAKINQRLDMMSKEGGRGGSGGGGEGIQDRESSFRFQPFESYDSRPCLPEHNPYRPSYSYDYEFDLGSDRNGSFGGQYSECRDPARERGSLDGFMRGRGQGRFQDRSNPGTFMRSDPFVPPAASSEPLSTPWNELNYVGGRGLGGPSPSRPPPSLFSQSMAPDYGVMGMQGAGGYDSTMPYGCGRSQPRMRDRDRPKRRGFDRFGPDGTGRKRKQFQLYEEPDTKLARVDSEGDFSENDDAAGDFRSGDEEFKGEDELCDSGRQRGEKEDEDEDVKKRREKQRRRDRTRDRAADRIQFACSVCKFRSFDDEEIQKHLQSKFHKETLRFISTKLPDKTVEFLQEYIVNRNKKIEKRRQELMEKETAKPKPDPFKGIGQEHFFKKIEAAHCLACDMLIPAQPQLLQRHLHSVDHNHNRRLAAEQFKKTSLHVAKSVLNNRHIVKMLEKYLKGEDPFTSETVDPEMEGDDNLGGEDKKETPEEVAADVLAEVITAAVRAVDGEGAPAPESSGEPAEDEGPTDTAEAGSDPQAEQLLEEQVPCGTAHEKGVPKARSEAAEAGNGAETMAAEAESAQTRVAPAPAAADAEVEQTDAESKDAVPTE

Compound in the first assay: COc1cc2nc(-c3cc(F)ccc3O)nc(N[C@@H]3CNC[C@H]3C(C)(C)O)c2cc1OC
As to the kind of experiment: log2 fold change, soluble protein after heating vs DMSO (PISA); higher = thermal stabilisation; K562 lysate, 10 uM; active = over 0.2 and 3.5 SD of the protein, either way, in both replicates (recomputed). A digest of the protocol:
(§1)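 Pellets of K562 cells were dounce-homogenised in PBS pH 7.4 with 1 mM MgCl2, and the crude extract was held at 1 mg/mL protein for a 30 min treatment with 10 μM compound. Aliquots were heated for 3 min over 48°C-58°C and pooled before NP-40 was added to 0.5% at 4°C. The supernatant from 21,000xg for 90 min was quantified by TMTpro 16plex LC-MS/MS with channel sums equalised. Values are reported from duplicates as log-two fold change in thermal stability relative to solvent controls.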
For the target ABL2 (UniProt P42684), the log2 fold change was -0.009.
On the same count and under the same terms, in the case of AKT1 (UniProt P31749) it was 0.003; in that of AFF4 (UniProt Q9UHB7), 0.015; in that of ARL1 (UniProt P40616), 0.053.
With AKAP8 (UniProt O43823), the log2 fold change was 0.058.
Regarding ACLY (UniProt P53396), the log2 fold change is 0.003.
ACACB (UniProt O00763): the log2 fold change was 0.006.
For ARL15 (UniProt Q9NXU5), the log2 fold change was 0.
Consider ACAA1 (UniProt P09110), for which the log2 fold change was 0.01.
As for ACADM isoform 2 (UniProt P11310), the log2 fold change is 0.09.
On to ALDH18A1 (UniProt P54886), for which the log2 fold change is 0.017.
On the same count and under the same terms, next, AGPS (UniProt O00116): -0.03.

Compound in the next assay: COc1cc2ncnc(Nc3ccc(F)c(Cl)c3)c2cc1OCCCN1CCOCC1 [gefitinib]
The assay is described as above. The procedure, abridged: as §1
Turning to ABCF3 (UniProt Q9NUQ8), the log2 fold change was -0.006.
On to AP3D1 isoform 5 (UniProt O14617), for which the log2 fold change is -0.014.
As to APAF1 (UniProt O14727), the log2 fold change is 0.017.
With AGL (UniProt P35573), the log2 fold change is -0.007.
In the case of ANKRD27 (UniProt Q96NW4), the log2 fold change is 0.03.
For the target AKR1B1 (UniProt P15121), the log2 fold change is -0.016.
Turning to AFF1 isoform 2 (UniProt P51825), the log2 fold change is -0.323.
In the case of ANXA1 (UniProt P04083), the log2 fold change is -0.012.
For the target AARS2 (UniProt Q5JTZ9), the log2 fold change is -0.02.
Turning to AKAP8L (UniProt Q9ULX6), the log2 fold change was 0.009.
As for AHCYL1 (UniProt O43865), the log2 fold change was -0.012.
Take ADRM1 (UniProt Q16186): the log2 fold change is -0.009.
On to ALDH6A1 (UniProt Q02252), for which the log2 fold change is 0.098.
Take ACACA isoform 4 (UniProt Q13085): the log2 fold change is -0.004.
For ASCC2 (UniProt Q9H1I8), the log2 fold change was -0.057.
As for ACBD6 (UniProt Q9BR61), the log2 fold change was -0.022.
For the target ALG13 (UniProt Q9NP73), the log2 fold change was -0.224.
Consider AMD1 (UniProt P17707), for which the log2 fold change is 0.041.
In the case of AK4 (UniProt P27144), the log2 fold change is -0.043.
As for AIFM2 (UniProt Q9BRQ8), the log2 fold change was 0.038.
Consider ASB6 (UniProt Q9NWX5), for which the log2 fold change is -0.046.
For the target ABCF2 isoform 2 (UniProt Q9UG63), the log2 fold change is -0.02.
On to ARGLU1 (UniProt Q9NWB6), for which the log2 fold change is 0.006.
As to ABL2 (UniProt P42684), the log2 fold change was -0.176.
AKT1 (UniProt P31749): the log2 fold change is -0.05.
For AFF4 (UniProt Q9UHB7), the log2 fold change was 0.013.
For the target ARL1 (UniProt P40616), the log2 fold change is 0.057.
For the target AKAP8 (UniProt O43823), the log2 fold change is -0.042.
Take ACLY (UniProt P53396): the log2 fold change was 0.004.
In the case of ACACB (UniProt O00763), the log2 fold change was 0.006.
ARL15 (UniProt Q9NXU5): the log2 fold change is -0.057.
ACAA1 (UniProt P09110): the log2 fold change is 0.015.
The same measure, in the same setting: next, ACADM isoform 2 (UniProt P11310): -0.024.
Consider ALDH18A1 (UniProt P54886), for which the log2 fold change is 0.001.
Regarding AGPS (UniProt O00116), the log2 fold change was -0.002.
